Calls of active or inactive are those of the source. The calls were made as follows: active = hit-call score of the fitted dose curve at least 0.9, where 1 is the maximum; inactive = score below 0.9.
Assays:
[1] = read-out: Tissue Factor, F3 (gene 2152); assay: BSK_CASM3C_TissueFactor: BioMAP Diversity Plus: CASM3C Assay for Tissue Factor Biomarker Activity (AID 2283052); conditions: primary human coronary artery smooth muscle cells; actives raise or lower the signal;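 also: cell surface tissue factor protein level read by ELISA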
[2] = read-out: Interferon-gamma inducible Protein 10 (IP10), CXCL10 (gene 3627); assay: BSK_hDFCGF_IP10: BioMAP Diversity Plus: hDFCGF Assay for Interferon-gamma inducible Protein 10 (IP10) Biomarker Activity (AID 2283053); conditions: primary human foreskin fibroblasts; actives raise or lower the signal
Procedure, shortened: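 ELISA quantification of IP-10 after a 24 h chemical exposure of human dermal foreskin fibroblast primary cultures. Both increases and decreases versus DMSO fitted.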

[3] = read-out: Urokinase-type plasminogen activator receptor (uPAR), PLAUR (gene 5329); assay: BSK_CASM3C_uPAR: BioMAP Diversity Plus: CASM3C Assay for Urokinase-type plasminogen activator receptor (uPAR) Biomarker Activity (AID 2283054); conditions: primary human coronary artery smooth muscle cells; actives raise or lower the signal;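 also: cell-surface uPAR protein level quantified by ELISA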
[4] = read-out: Vascular cell adhesion molecule 1 (VCAM1), VCAM1 (gene 7412); assay: BSK_CASM3C_VCAM1: BioMAP Diversity Plus: CASM3C Assay for Vascular cell adhesion molecule 1 (VCAM1) Biomarker Activity (AID 2283055); conditions: primary human coronary artery smooth muscle cells; actives raise or lower the signal;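 also: VCAM-1 protein level quantified by ELISA on the cells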
[5] = read-out: Collagen III, COL3A1 (gene 1281); assay: BSK_hDFCGF_CollagenIII: BioMAP Diversity Plus: hDFCGF Assay for Collagen III Biomarker Activity (AID 2283056); conditions: primary human foreskin fibroblasts; actives raise or lower the signal
Procedure, shortened: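 Human foreskin fibroblast primary cultures sampled 24 h after dosing; Collagen III quantified by ELISA. Signal fitted bidirectionally against DMSO baseline.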

[6] = read-out: Epidermal growth factor receptor (EGFR), EGFR (gene 1956); assay: BSK_hDFCGF_EGFR: BioMAP Diversity Plus: hDFCGF Assay for Epidermal growth factor receptor (EGFR) Biomarker Activity (AID 2283057); conditions: primary human foreskin fibroblasts; actives raise or lower the signal
Procedure, shortened: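 EGFR levels by ELISA in human dermal fibroblast cultures, 24 h post-treatment, fitted bidirectionally versus DMSO. Parallel wells stained with sulforhodamine B to detect overt cytotoxicity.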

[7] = read-out: Interleukin-8 (IL8), CXCL8 (gene 3576); assay: BSK_hDFCGF_IL8: BioMAP Diversity Plus: hDFCGF Assay for Interleukin-8 (IL8) Biomarker Activity (AID 2283058); conditions: primary human foreskin fibroblasts; actives raise or lower the signal
Procedure, shortened: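 Primary human foreskin fibroblasts (hDFCGF system) dosed with chemical; IL-8 measured by ELISA 24 hours later. Bidirectional curve fitting relative to DMSO baseline; cytotoxicity tracked in parallel cultures by SRB total protein staining.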

[8] = BSK_hDFCGF_Proliferation: Cell Proliferation Assessment in the BioMAP Diversity Plus: hDFCGF Assay (AID 2283059); conditions: primary human foreskin fibroblasts;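 also: curves fitted for both rise and fall of signal versus DMSO baseline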
Procedure, shortened: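 Steps: dose primary human dermal fibroblasts (foreskin); […] fix in 10% TCA; stain with 0.1% SRB; read 560 nm; fit gain or loss of signal against DMSO.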

[9] = read-out: Macrophage colony-stimulating factor (MCSF), CSF1 (gene 1435); assay: BSK_hDFCGF_MCSF: BioMAP Diversity Plus: hDFCGF Assay for Macrophage colony-stimulating factor (MCSF) Biomarker Activity (AID 2283060); conditions: primary human foreskin fibroblasts; actives raise or lower the signal
Procedure, shortened: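 Human foreskin fibroblast primary cultures; M-CSF measured by ELISA 24 hours after chemical dosing. Bidirectional fitting relative to DMSO, with overt cytotoxicity tracked by parallel SRB total-protein staining (0.1% SRB, 10% TCA fixation, 560 nm).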

[10] = BSK_hDFCGF_SRB: Viability Assessment in the BioMAP Diversity Plus: hDFCGF Assay (AID 2283061); conditions: primary human foreskin fibroblasts;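 also: cells exposed to compound for 24 h before the read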
Procedure, shortened: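 Human foreskin fibroblasts in 96-well plates were treated 24 h. Total protein was measured by 0.1% SRB staining after 10% TCA fixation, read at 560 nm. Data were fitted bidirectionally against DMSO.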

[11] = read-out: TIMP metallopeptidase inhibitor 1 (TIMP1), TIMP1 (gene 7076); assay: BSK_hDFCGF_TIMP1: BioMAP Diversity Plus: hDFCGF Assay for TIMP metallopeptidase inhibitor 1 (TIMP1) Biomarker Activity (AID 2283062); conditions: primary human foreskin fibroblasts; actives raise or lower the signal
Procedure, shortened: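 Human foreskin fibroblast primary cultures dosed for 24 h; secreted/surface TIMP-1 quantified by ELISA. Bidirectional curve fitting against DMSO baseline; cytotoxicity tracked in parallel cultures by SRB total-protein staining.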

[12] = read-out: Monokine induced gamma interferon (MIG), CXCL9 (gene 4283); assay: BSK_hDFCGF_MIG: BioMAP Diversity Plus: hDFCGF Assay for Monokine induced gamma interferon (MIG) Biomarker Activity (AID 2283063); conditions: primary human foreskin fibroblasts; actives raise or lower the signal
Procedure, shortened: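 MIG/CXCL9 measured by ELISA 24 h after dosing primary human skin fibroblasts. Activity fitted in both directions against DMSO controls. Cytotoxicity was checked in parallel cultures by SRB staining read at 560 nm.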

[13] = read-out: Matrix Metallopeptidase 1 (MMP1), MMP1 (gene 4312); assay: BSK_hDFCGF_MMP1: BioMAP Diversity Plus: hDFCGF Assay for Matrix Metallopeptidase 1 (MMP1) Biomarker Activity (AID 2283064); conditions: primary human foreskin fibroblasts; actives raise or lower the signal
Procedure, shortened: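 Human foreskin fibroblasts exposed to chemical for 24 h; MMP1 detected by ELISA, with DMSO as baseline for bidirectional fitting.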

[14] = read-out: Vascular cell adhesion molecule 1 (VCAM1), VCAM1 (gene 7412); assay: BSK_hDFCGF_VCAM1: BioMAP Diversity Plus: hDFCGF Assay for Vascular cell adhesion molecule 1 (VCAM1) Biomarker Activity (AID 2283065); conditions: primary human foreskin fibroblasts; actives raise or lower the signal;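 as to AC50: VCAM-1 protein level quantified by ELISA after 24 h chemical exposure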
Procedure, shortened: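 Human foreskin fibroblast primary cells dosed with chemical, VCAM-1 measured by ELISA at 24 h. Bidirectional curve fitting relative to DMSO as negative control/baseline.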

[15] = read-out: Plasminogen activator inhibitor-1 (PAI1), SERPINE1 (gene 5054); assay: BSK_hDFCGF_PAI1: BioMAP Diversity Plus: hDFCGF Assay for Plasminogen activator inhibitor-1 (PAI1) Biomarker Activity (AID 2283066); conditions: primary human foreskin fibroblasts; actives raise or lower the signal
Procedure, shortened: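 PAI-1 levels in human dermal foreskin fibroblasts were quantified by ELISA 24 h after dosing, with gain or loss analysed against DMSO. Overt cytotoxicity was checked by sulforhodamine B total-protein staining in parallel cultures.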

[16] = read-out: Interferon-gamma inducible Protein 10 (IP10), CXCL10 (gene 3627); assay: BSK_KF3CT_IP10: BioMAP Diversity Plus: KF3CT Assay for Interferon-gamma inducible Protein 10 (IP10) Biomarker Activity (AID 2283068); conditions: primary human keratinocytes with fibroblasts; actives raise or lower the signal
Procedure, shortened: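 KF3CT co-culture (keratinocytes + foreskin fibroblasts), 24 h compound, IP-10 by ELISA; bidirectional fit vs DMSO baseline.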

[17] = read-out: Interleukin-1 alpha (IL1a), IL1A (gene 3552); assay: BSK_KF3CT_IL1a: BioMAP Diversity Plus: KF3CT Assay for Interleukin-1 alpha (IL1a) Biomarker Activity (AID 2283070); conditions: primary human keratinocytes with fibroblasts; actives raise or lower the signal
Procedure, shortened: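 Readout is IL-1a level by ELISA, compared bidirectionally with DMSO as baseline. Cells: human keratinocytes co-cultured with foreskin fibroblasts, harvested 24 h post-dose.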

[18] = read-out: TIMP metallopeptidase inhibitor 2 (TIMP2), TIMP2 (gene 7077); assay: BSK_KF3CT_TIMP2: BioMAP Diversity Plus: KF3CT Assay for TIMP metallopeptidase inhibitor 2 (TIMP2) Biomarker Activity (AID 2283071); conditions: primary human keratinocytes with fibroblasts; actives raise or lower the signal
Procedure, shortened: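 TIMP-2 measured by ELISA at 24 h in human keratinocyte/fibroblast primary co-cultures exposed to chemicals. Both increases and decreases were fitted against DMSO. Parallel cultures were stained with SRB for total protein as an overt-cytotoxicity check.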

[19] = read-out: Intercellular Adhesion Molecule 1 (ICAM1), ICAM1 (gene 3383); assay: BSK_KF3CT_ICAM1: BioMAP Diversity Plus: KF3CT Assay for Intercellular Adhesion Molecule 1 (ICAM1) Biomarker Activity (AID 2283067); conditions: primary human keratinocytes with fibroblasts; actives raise or lower the signal
Procedure, shortened: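 Human keratinocyte–foreskin fibroblast co-culture was treated for 24 h. Cell-surface ICAM-1 was quantified by ELISA, fitted bidirectionally relative to DMSO. Cytotoxicity was checked in parallel cultures by SRB total-protein staining.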

[20] = BSK_KF3CT_SRB: Viability Assessment in the BioMAP Diversity Plus: KF3CT Assay (AID 2283069); conditions: primary human keratinocytes with fibroblasts;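 also: read 24 h after compound addition; fitted for both signal gain and loss against DMSO baseline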
Procedure, shortened: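 Overt cytotoxicity is assessed as total protein by sulforhodamine B staining in parallel human skin co-cultures at 24 h after dosing. DMSO serves as negative control and baseline.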

## N#Cc1cccnc1
[1]
  outcome: inactive
[2]
  outcome: inactive
[3]
  outcome: inactive
[4]
  outcome: inactive
[5]
  outcome: inactive
[6]
  outcome: inactive
[7]
  outcome: inactive
[8]
  outcome: inactive
[9]
  outcome: inactive
[10]
  outcome: inactive
[11]
  outcome: inactive
[12]
  outcome: inactive
[13]
  outcome: inactive
[14]
  outcome: inactive
[15]
  outcome: inactive
[16]
  outcome: inactive
[17]
  outcome: inactive
[18]
  outcome: inactive

## Clc1cccc(Cl)c1
[1]
  outcome: inactive
[2]
  outcome: inactive
[3]
  outcome: inactive
[4]
  outcome: inactive
[5]
  outcome: inactive
[6]
  outcome: inactive
[7]
  outcome: inactive
[8]
  outcome: inactive
[9]
  outcome: inactive
[10]
  outcome: inactive
[11]
  outcome: inactive
[12]
  outcome: inactive
[13]
  outcome: inactive
[14]
  outcome: inactive
[15]
  outcome: inactive
[19]
  outcome: inactive
[16]
  outcome: inactive
[17]
  outcome: inactive

## Oc1c(Cl)cc(Cl)cc1Cl
[1]
  outcome: inactive
[2]
  outcome: inactive
[3]
  outcome: inactive
[4]
  outcome: inactive
[5]
  outcome: inactive
[6]
  outcome: inactive
[7]
  outcome: inactive
[8]
  outcome: inactive
[9]
  outcome: inactive
[10]
  outcome: inactive
[11]
  outcome: inactive
[12]
  outcome: inactive
[13]
  outcome: inactive
[14]
  outcome: inactive
[15]
  outcome: inactive
[19]
  outcome: inactive
[16]
  outcome: inactive
[17]
  outcome: inactive

## NC(=O)CCl
[1]
  outcome: inactive
[2]
  outcome: inactive
[3]
  outcome: inactive
[4]
  outcome: inactive
[5]
  AC50: 9.58 µM (active)
[6]
  outcome: inactive
[7]
  outcome: inactive
[8]
  outcome: inactive
[9]
  outcome: inactive
[10]
  outcome: inactive
[11]
  outcome: inactive
[12]
  outcome: inactive
[13]
  outcome: inactive
[14]
  outcome: inactive
[15]
  outcome: inactive
[19]
  outcome: inactive
[16]
  outcome: inactive
[20]
  outcome: inactive
[17]
  outcome: inactive

## Cc1ccc2nc3sc(=O)sc3nc2c1
[1]
  outcome: inactive
[2]
  outcome: inactive
[3]
  AC50: 2.14 µM (active)
[4]
  outcome: inactive
[5]
  outcome: inactive
[6]
  outcome: inactive
[7]
  outcome: inactive
[8]
  AC50: 5 µM (active)
[9]
  outcome: inactive
[10]
  outcome: inactive
[11]
  outcome: inactive
[12]
  AC50: 7.3 µM (active)
[13]
  outcome: inactive
[15]
  outcome: inactive
[16]
  outcome: inactive
[17]
  AC50: 5 µM (active)

## O=C(O)C1(c2ccc3c(c2)OC[C@H](Cc2ccc(-c4ccccc4)cc2)[C@H]3O)CCCC1
[1]
  outcome: inactive
[2]
  AC50: 7.31 µM (active)
[3]
  AC50: 28 µM (active)
[4]
  AC50: 20 µM (active)
[5]
  AC50: 4.51 µM (active)
[6]
  AC50: 5.5 µM (active)
[7]
  AC50: 14.7 µM (active)
[9]
  AC50: 8.18 µM (active)
[10]
  AC50: 7.76 µM (active)
[11]
  AC50: 11.7 µM (active)
[12]
  AC50: 12.8 µM (active)
[13]
  AC50: 7.46 µM (active)
[14]
  AC50: 5.32 µM (active)
[15]
  AC50: 5.07 µM (active)
[19]
  AC50: 30.3 µM (active)
[16]
  AC50: 9.87 µM (active)
[20]
  AC50: 25.7 µM (active)
[17]
  AC50: 31.3 µM (active)

## Cc1ccccc1OP(=O)(Oc1ccccc1C)Oc1ccccc1C
[1]
  outcome: inactive
[2]
  AC50: 11.2 µM (active)
[3]
  AC50: 20 µM (active)
[4]
  AC50: 32.4 µM (active)
[5]
  outcome: inactive
[6]
  AC50: 11.8 µM (active)
[7]
  outcome: inactive
[9]
  AC50: 7.75 µM (active)
[10]
  AC50: 8.28 µM (active)
[11]
  AC50: 11.7 µM (active)
[12]
  AC50: 12.8 µM (active)
[13]
  AC50: 12.7 µM (active)
[14]
  AC50: 6.18 µM (active)
[15]
  AC50: 6.03 µM (active)
[19]
  outcome: inactive
[16]
  AC50: 14.7 µM (active)
[17]
  AC50: 11.3 µM (active)

Reference: PubChem BioAssay (EPA / NIEHS)
